A selection: hits, their analogues and other compounds. The true share with any hit is near 2.9%.
Nrf2 activator = qHTS of Nrf2 Activators; AREc32 ARE-luciferase reporter (MCF7-derived line), luminescence, 24 h; Potency, µM (titrated, usually from 46.1 µM), for the others: at the top dose activation, most hits filed as activators; hit rate 0.31% among 410,000; AID 624171, 2012; also: % of control where 0% means no effect; nearly all actives have a fitted effect of over 65% in size
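Quantitative high-throughput format: AREc32 reporter cells, 1000 per well, received compound by pin transfer and were incubated 24 hr at 37 deg C, 5% CO2, before Steady-Glo luminescence detection.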
A549 tox = Nrf2 qHTS screen for inhibitors: counterscreen for cytotoxicity. A549 ARE-Fluc cells, CellTiter-Fluor viability, 18-24 h. Potency, µM (top dose mostly 46 µM), without a hit: at the highest dose activity change, negative = cytotoxicity, hits mostly inhibitors. hit rate 0.16% among 390,000. AID 504648, 2011; also: % is scaled to controls: 0 for no effect and ±100 for the full control effect
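A549 ARE_Fluc cells in 5% FBS OPTI-MEM were exposed to compounds in concentration-response for 18-24 h at 37 deg C. Viability was read by CellTiter-Fluor fluorescence (Ex 405/Em 525) after 30 min, before the luciferase read.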
ATXN2 expr inh = Primary qHTS for Inhibitors of ATXN expression; HEK-293 ATXN2-luciferase reporter, luminescence, 24 h; Potency, µM (doses to about 57 µM), without a hit: top-dose activity change, negative = inhibition, actives largely listed as inhibitors; hit rate 0.72% among 360,000; AID 1745845, 2022; also: % is scaled to controls: 0 for no effect and ±100 for the full control effect; nearly all actives have a fitted effect of over 55% in size
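ATXN2-luciferase reporter cells (luciferase flanked by upstream and downstream ATXN2 gene portions) were treated 24 h at 37 °C with compounds at up to 57 uM. SteadyGlo luminescence gave expression; GF-AFC fluorescence gave viability.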
Nrf2 block = Nrf2 qHTS screen for inhibitors; A549 ARE-Fluc reporter, luciferase luminescence, 18-24 h; Potency, µM (titrated, usually from 46 µM), for inactives: top-dose activity change, negative = inhibition, actives largely listed as inhibitors; hit rate 2.1% among 360,000; AID 504444, 2011; also: % is scaled to controls: 0 for no effect and ±100 for the full control effect; nearly all actives have a fitted effect of over 60% in size
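Nrf2 activity is the BugLite luminescence, read 15 min after reagent at room temperature, following CellTiter-Fluor cytotoxicity readout (30 min, 37C). Compound titrations were applied for 18-24 h to 5000 A549 ARE_Fluc cells/well in 5% FBS OPTI-MEM.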
ATXN viability = Viability Counterscreen for Primary qHTS for Inhibitors of ATXN expression; S2 cells (HEK-293 line with an ATXN2-luciferase reporter) viability, CellTiter-Fluor protease fluorescence, 24 h; hit rate 0.49% among 400,000; Potency, µM (top dose mostly 56.7 µM), hits mostly cytotoxic; also: nearly all actives have a fitted effect of over 40% in size
Active calls of the source: *; ! = repeats disagree; [ ] = another dose, or the depositor's remark. Calls follow the shape of the dose curve; as a rule, active = well fitted curve in the direction sought with a large enough effect; inconclusive = small, poorly fitted or top-dose-only effect, or another doubt; inactive = no such curve, though single readings can be large; an effect the other way counts as inactive or inconclusive. Potency is read from the fitted curve at half-maximal effect.

Results for COCc1c(Br)c(C)nc2sc3c(=O)n(-c4cccc(Br)c4)nnc3c12 ?
Nrf2 activator: -0.4%; A549 tox: 3.9%; Nrf2 block: -9.6%

Results for Cc1ccccc1N1CCN(c2ncnc3c2cnn3Cc2ccc(Cl)cc2)CC1 ?
Nrf2 activator: 7.8%; A549 tox: -5.9%; ATXN2 expr inh: -24.3%; Nrf2 block: 18.4µM*; ATXN viability: inactive

How did Cc1ccc(C(=O)Nc2ccccc2N2CCCCC2)cc1[N+](=O)[O-] do in these assays?
Nrf2 activator: 3.5%; A549 tox: 0.5%; Nrf2 block: 11.6µM*; ATXN viability: inactive

Results for COc1cccc(CNC(=O)c2c(OC)cc(=O)n3c2CCN(C(=O)c2ccc(C)nc2)CC3)c1 ?
ATXN viability: inactive

What do the screens show for `O=C1CCC2=C1C(c1ccccc1Cl)N=C(Nc1nc3ccccc3o1)N2` (stereo unspecified)?
A549 tox: 1.9%; Nrf2 block: 17.8%

Results for CCc1ccc(C(=O)Nc2nc3ccccc3[nH]2)cc1 ?
Nrf2 activator: -1.5%; A549 tox: -13.9%; ATXN2 expr inh: 5.01µM*; Nrf2 block: inconclusive; ATXN viability: inactive

What do the screens show for `Cc1cnc(C)c(-c2cccc3c2OC(CNC(=O)C2(c4ccc(Cl)cc4)CC2)C3)n1` (stereo unspecified)?
ATXN viability: inactive

Results for O=C(NCc1ccc(Cl)cc1)C(=O)NCC(c1cccnc1)N1CCN(c2ccc(F)cc2)CC1 (stereo unspecified) ?
Nrf2 activator: 4.5%; A549 tox: -20.7%; ATXN2 expr inh: -21.5%; Nrf2 block: 20.6µM*; ATXN viability: inactive

What do the screens show for `CC(=O)/C=C/c1ccccc1Oc1c(F)c(F)nc(F)c1F`?
Nrf2 activator: 7.94µM*; A549 tox: 8.8%; ATXN2 expr inh: -33.8%; Nrf2 block: 5.7%; ATXN viability: inconclusive

What do the screens show for `CC(C)=CCCC(C)=CCCC(C)=CCCC(C)=CCCC(C)=CCCC(C)=CCCC(C)=CCCC(C)=CCCC(C)=CCO`?
ATXN2 expr inh: 8.4%

Results for Cc1nc(C)c(-c2ccc(SCC(=O)Nc3ccc(F)cc3F)nn2)s1 ?
Nrf2 activator: -0.5%; A549 tox: -25.2%; ATXN2 expr inh: -2.3%; Nrf2 block: 20.6µM*; ATXN viability: inconclusive

Results for COc1ccccc1Nc1c2c(nc3ccc(NC(=O)c4cccc(OC)c4OC)cc13)CCCC2 ?
Nrf2 activator: -4.4%; A549 tox: inconclusive; Nrf2 block: 8.3%[9.27 µM]

Results for CCCCCCN1C[C@H](n2cc(C3CC3)nn2)[C@@H](O)C[C@@H]1c1ccc(OC)cc1 ?
Nrf2 activator: -0.6%; ATXN2 expr inh: inconclusive; ATXN viability: 25.1µM*

How did Cc1c(-c2ccc(O)cc2)n(Cc2ccc(OCCN3CCCCCC3)cc2)c2ccc(O)cc12 do in these assays?
ATXN2 expr inh: 17.8µM*!; ATXN viability: 15.8µM*!

What do the screens show for `COc1ccccc1NC(=O)c1csc2c1CCCC2`?
Nrf2 activator: 3.4%; A549 tox: -13.3%; ATXN2 expr inh: 30.5%; Nrf2 block: 5.3%; ATXN viability: inactive

What do the screens show for `CCCCOC(=O)c1ccc(Nc2nc3ccc(C(=O)c4ccccc4)cc3n3cnnc23)cc1`?
Nrf2 activator: 0.0%; A549 tox: 4.7%; Nrf2 block: 27.7%

How did COC(=O)C1=C(C)N(c2cc(Cl)cc(Cl)c2)C(=O)C1 do in these assays?
Nrf2 activator: inconclusive; A549 tox: -15.0%; ATXN2 expr inh: -39.0%; Nrf2 block: 9.2µM*; ATXN viability: inactive

What do the screens show for `COC(=O)C1=C(C)NC(=O)/C1=C\c1cc(C)n(-c2ccccc2)c1C`?
Nrf2 activator: 4.0%; A549 tox: -16.5%; ATXN2 expr inh: 44.7%; Nrf2 block: 5.1%; ATXN viability: inconclusive

What do the screens show for `COc1ccccc1N(CC(=O)NC1CC2CCC1C2)S(=O)(=O)c1ccc(C)cc1` (stereo unspecified)?
Nrf2 activator: 0.7%; A549 tox: -18.4%; ATXN2 expr inh: -0.3%; Nrf2 block: 18.4µM*; ATXN viability: inactive

How did COc1cccc(C2(CC(=O)N3CCC(c4nc5ccc(F)cc5[nH]4)CC3)CC(=O)N(C)C2=O)c1 (stereo unspecified) do in these assays?
ATXN viability: inactive

Results for O=C(Cn1c(COc2ccccc2)nc2ccccc21)Nc1cc(Cl)cc(Cl)c1 ?
Nrf2 activator: -0.9%; A549 tox: -17.0%; ATXN2 expr inh: inconclusive; Nrf2 block: -4.4%; ATXN viability: inconclusive

What do the screens show for `COc1ccc2c(C)c(CC(=O)NCCc3ccc(Cl)cc3)c(=O)oc2c1C`?
Nrf2 activator: -0.6%; A549 tox: 6.6%; ATXN2 expr inh: 9.0%; Nrf2 block: inconclusive; ATXN viability: inactive

Results for Cn1c(-c2ccncc2)nc2cc(C(=O)N[C@H]3CCCCNC3=O)cc(NC(=O)C3CCC3)c21 ?
ATXN viability: inactive

Results for O=c1c2ccccc2sn1-c1cccc(Cl)c1 ?
Nrf2 activator: inconclusive; ATXN2 expr inh: -25.1%; ATXN viability: 25.1µM*

Results for CSc1nc2nccc(-c3ccc(-c4ccccc4)cc3)n2n1 ?
Nrf2 activator: 0.5%; A549 tox: -6.1%; ATXN2 expr inh: -0.5%; Nrf2 block: inconclusive; ATXN viability: inactive

What do the screens show for `NCCC(=O)[N-][C@@H](Cc1cnc[nH]1)C(=O)O.[Zn]`?
ATXN viability: inactive

How did Fc1cccc(Cl)c1Cc1noc(/C=C/c2ccccc2)n1 do in these assays?
Nrf2 activator: 15.8µM*; A549 tox: -0.4%; ATXN2 expr inh: 59.7%; Nrf2 block: inconclusive; ATXN viability: inactive

Results for COC(=O)c1ccc2nc(-c3cccc(Br)c3)c(CC3CCCCC3)n2c1 ?
Nrf2 activator: 8.91µM*; ATXN2 expr inh: 20.4%; ATXN viability: inconclusive

How did O=C(c1ccccc1)N1CCCC(c2nc3c(nnn3Cc3ccc(F)cc3F)c(=O)[nH]2)C1 (stereo unspecified) do in these assays?
Nrf2 activator: 0.6%; A549 tox: -18.7%; ATXN2 expr inh: 6.8%; Nrf2 block: -6.5%; ATXN viability: inactive

Results for CC(=O)Nc1nonc1-c1nnc(SCC(=O)Nc2c(C)cccc2C)n1-c1ccccc1 ?
Nrf2 activator: -0.8%; A549 tox: 0.2%; ATXN2 expr inh: 7.5%; Nrf2 block: -6.1%; ATXN viability: inactive

How did COc1ccc(S(=O)(=O)N(C)C)cc1NC(=O)C1CCN(c2ncnc3sc(C)c(C)c23)CC1 do in these assays?
Nrf2 activator: 6.3%; A549 tox: inconclusive; ATXN2 expr inh: inconclusive; Nrf2 block: 11.6µM*; ATXN viability: inactive

Results for CCCCCCC(=O)N1C/C=C\C(c2ccc(OC)cc2)N(Cc2ccc(F)cc2)C(=O)C1Cc1ccccc1 (stereo unspecified) ?
A549 tox: -17.5%; Nrf2 block: inconclusive
